Assay outcomes deposited in PubChem by National Center for Advancing Translational Sciences (NCATS).
Rows were chosen to be rich in hits. Some 6.2% of all compounds tested hit in one or more screens of this group.
HT1080 IDH1KD tx: HT-1080 IDH1 knockdown cell toxicity (counter line) | HT-1080 IDH1 knockdown viability, ATP luminescence, 48 h | Potency, µM (top dose mostly 46.1 µM), without a hit: at the top dose activity, negative = toxicity, most hits filed as cytotoxic | 360,000 tested, 2% active | AID 686971;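 note: 0% = DMSO wells and -100% = cell-free medium wells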
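IDH1KD HT-1080 cells, 750/well, RPMI + 5% FBS; compound pinned after 2 h settling; 48 h, 37 °C; CellTiter-Glo luminescence; % activity normalised to DMSO and no-cell wells; curves fitted, classed by r2 and efficacy.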
HT1080-NT tox: kills 2HG-producing HT-1080-NT fibrosarcoma cells | HT-1080-NT fibrosarcoma viability, CellTiter-Glo ATP luminescence, 48 h | Potency, µM (top dose mostly 46.1 µM), inactives show top-dose activity, negative = less viability, hits mostly cytotoxic | 360,000 tested, 1.6% active | AID 686970;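 note: NT is the 2HG producing partner of a matched IDH1 knockdown line; 0% = DMSO-treated cells and -100% = media-only wells without cells; nearly all actives have a fitted effect of over 55% in size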
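A 48-hour cytotoxicity screen used HT-1080-NT cells plated 2 hours before compound delivery. ATP-based CellTiter-Glo luminescence measured viability, normalized to DMSO and no-cell controls.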
ATXN2 expr inh: reduces ATXN2 reporter expression in HEK-293 cells; HEK-293 ATXN2-luciferase reporter, luminescence, 24 h; Potency, µM (highest dose often 57 µM), inactives show at the highest dose activity change, negative = inhibition, usual class: inhibitors; AID 1745845; 360,000 tested, 0.72% active; note: % is set by controls: 0 for no effect and ±100 for the full control effect; nearly all actives have a fitted effect of over 55% in size
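qHTS (up to 57 uM final) was run with 24 h compound exposure of reporter cells at 37 °C. Each well was multiplexed: SteadyGlo luminescence measured ATXN2-luciferase expression after a fluorogenic Gly-Phe-AFC viability readout (25 uM final).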
KB-V1 cytotox: KB-V1 MDR subline cytotoxicity | AID 1347076 | KB-V1 MDR cells viability, CellTiter-Glo, 72 h | 400,000 tested, 3.4% active | Potency, µM (top dose mostly 46.1 µM), usual class: cytotoxic; note: % is set by controls: 0 for no effect and ±100 for the full control effect; nearly all actives have a fitted effect of over 60% in size
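KB-V1 MDR subline cells in DMEM (phenol-red free, 10% FBS) exposed to compounds in qHTS concentration series for 72 h at 37 degrees C. Viability read by CellTiter-Glo luminescence; concentration-effect curves fitted after normalization and correction.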
S2 tox: cell viability loss in ATXN counter-screen | AID 651635 | Potency, µM (highest dose often 56.7 µM), actives largely listed as cytotoxic | 400,000 tested, 0.49% active | S2 cells (HEK-293 line with an ATXN2-luciferase reporter) viability, CellTiter-Fluor protease fluorescence, 24 h; note: nearly all actives have a fitted effect of over 40% in size
KB-3-1 cytotox: KB-3-1 parental cell cytotoxicity. KB-3-1 viability, CellTiter-Glo ATP luminescence, 72 h. Potency, µM (series often up to 46.1 µM), actives largely listed as cytotoxic. 400,000 tested, 1.4% active; note: % is set by controls: 0 for no effect and ±100 for the full control effect; nearly all actives have a fitted effect of over 60% in size
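Cells are dispensed, compounds pinned in, plates held at 37 °C for 72 h, then CellTiter-Glo is added and luminescence read after 10 minutes. Cell line: parental KB-3-1 in phenol-red-free DMEM, 10% FBS.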
Starred values were filed as active, the others as inactive; i = inactive; u = inconclusive; x = no result given; [ ] = remark or other dose. Calls come from the whole dose curve; as a rule, active = well fitted curve in the direction sought with a large enough effect; inconclusive = small, poorly fitted or top-dose-only effect, or another doubt; inactive = no such curve, though single readings can be large; an effect the other way counts as inactive or inconclusive. Potency is the fitted concentration of half-maximal effect.

SMILES | HT1080 IDH1KD tx | HT1080-NT tox | ATXN2 expr inh | KB-V1 cytotox | S2 tox | KB-3-1 cytotox
FC(F)(F)c1cc(Nc2ccccc2)nc(-c2ccccn2)n1 | 15% | 7% | u | i | i | i
CCOc1cc(CNc2ccc(N3CCOCC3)cc2)cc(Br)c1OCC | u | -18% | -30% | u | i | u
COc1ccc(C2=NN(C(=O)CSc3ncccn3)C(c3ccc(C)cc3)C2)cc1 (centres undefined) | -7% | -5% | -9% | 23µM* | i | i
COc1ccc(S(=O)(=O)N(CC(=O)NCCSc2ccccc2)c2ccc(C)cc2)cc1 | x | x | -3% | i | i | u
COc1ccc(-c2nn(-c3cccc(F)c3)c3c2cnc2cc(OC)c(OC)cc23)cc1 | x | x | 1% | i | i | i
COc1ccc(CCNC(=O)COc2ccc(S(=O)(=O)NC3CCCCC3)cc2Cl)cc1 | u | u | u | 15µM* | x | i
COc1ccccc1CN(C)C(=O)c1cccc(S(=O)(=O)N2CCc3ccccc3C2)c1 | 3% | 4% | u | i | u | i
CSc1ccc2[nH]c(=O)cc(C)c2c1 | 0% | -4% | 8% | u | i | i
COc1cccc(N2C(=O)CSC23C(=O)N(Cc2ccccc2F)c2ccccc23)c1 (centres undefined) | x | x | -20% | u | i | i
CC(=NNc1nc2ccccc2o1)c1ncccn1 | 1.2µM* | u | u | u | u | 1.8µM*
O=C(NC(=S)Nc1ccccc1O)c1ccc(-c2ccc(Cl)cc2)o1 | u | u | -28% | i | i | u
O=C(O)CCSc1ncnc2sc(-c3ccccc3)cc12 | -1% | 28% | 2µM* | i | i | i
COCCCNC(=O)c1cc(Sc2ccc(F)cc2)nc2ccccc12 | -13% | -7% | 2% | u | i | i
NC(COCc1ccccc1)c1csc(Nc2cc(Oc3ccccc3)ncn2)n1 (centres undefined) | u | 23µM* | u | u | u | i
COc1cc(CN2CCc3nnc(C(NS(C)(=O)=O)C(C)C)n3CC2)ccc1F (centres undefined) | x | x | x | x | i | x
Oc1ccccc1Nc1nc(NCc2ccccc2)c2ccccc2n1 | u | u | u | 21µM* | i | 23µM*
COc1ccccc1C(=O)Nc1ccc2c(c1)nc(CCNC(=O)c1ccccc1)n2C | 4.1µM* | 4.1µM* | -6% | u | i | u
O=C1C(Cl)=C(NS(=O)(=O)c2ccc([N+](=O)[O-])cc2)C(=O)c2ccccc21 | u | u | 18µM* | u | 40µM* | u
Cc1ccc(SCCNC(=O)CN(c2ccccc2)S(=O)(=O)N(C)C)cc1 | x | x | -1% | i | i | i
CCOc1ccccc1NC(=O)c1cccc(NC(=O)c2ccco2)c1 | 2.3µM* | u | -7% | u | u | 2.6µM*
CC(=O)N1CCN(c2ccc(Oc3ccc([N+](=O)[O-])c(C(F)(F)F)c3)cc2)CC1 | -29% | u | u | 5.2µM* | i | u
O=C(NC1(Cc2ccccc2)CCN(Cc2ccc(-c3ccccc3)cc2)C1=O)c1ccccc1 (centres undefined) | u | u | u | u | 32µM* | u
C[C@@H]1CN([C@@H](C)CO)C(=O)c2cccc(NC(=O)Nc3ccc(F)cc3)c2O[C@@H]1CN(C)Cc1ccc(Oc2ccccc2)cc1 | u | 23µM* | u | i | 18µM* | i
COc1ccccc1NC(=O)C(CC(C)C)NC(=O)C1CCCCC1 (centres undefined) | -2% | 3% | -3% | 4.1µM* | i | i
O=C(COC(=O)Cc1c(F)cccc1Cl)Nc1ccc2[nH]c(=O)[nH]c2c1 | 8% | -1% | -5% | i | i | i
SMILES | HT1080 IDH1KD tx | HT1080-NT tox | ATXN2 expr inh | KB-V1 cytotox | S2 tox | KB-3-1 cytotox
Cc1cc(Br)c(OCc2ccc(C(=O)N/N=C/c3ccc[nH]3)cc2)c(Br)c1 | 1µM* | 0.82µM* | -63% | u | u | 2.6µM*
CC(C)OCCCNC(=O)c1c(N)n(/N=C/c2cccs2)c2nc3ccccc3nc12 | 5% | 17% | 2% | u | i | i
CC(=O)Nc1ccc(-c2ccnc3c2CC(C)(C(=O)NCCc2ccccc2)O3)cc1 (centres undefined) | -19% | -5% | 2% | i | i | 26µM*
CN1CCN(C(=O)c2cc3nc(-c4ccccc4)cc(-c4ccccc4)n3n2)CC1 | u | 15µM* | -13% | i | i | i
COc1ccc2nc(N3CCCC3)c(C#N)cc2c1 | 7% | 18% | 1% | 13µM* | x | i
O=C(NCc1ccccc1Cl)c1cccc(OC2CCN(C(=O)C3CC3)CC2)c1 | -4% | -8% | -3% | 6.5µM* | i | u
CC1CCc2c(sc3ncnc(N4CCOCC4)c23)C1 (centres undefined) | u | u | 18% | 15µM* | i | i
COc1cccc(CC(=O)NCC2Cc3cc(Cl)cc(-c4ncccn4)c3O2)c1 (centres undefined) | x | x | x | x | i | x
CC(=O)N1CCN(c2ccc(NCc3ccc(F)cc3)cc2)CC1 | 5% | 9% | -12% | i | u | i
CN(C)CCCN1C(=O)c2cccc3cccc(c23)C1=O | u | u | u | i | i | u
Cc1oc(-c2ccccc2NC(=O)c2ccccn2)nc1CNC(=O)c1cccc(C#CC(C)(C)O)c1 | x | x | x | x | i | x
CCOc1c(Br)ccc2c1sc1nc[nH]c(=O)c12 | 1% | -2% | 2% | 21µM* | i | u
CS(=O)(=O)N(Cc1ccc(Cl)cc1)c1ccc(C(=O)NCCSc2ccccn2)cc1 | u | -19% | -19% | 5.8µM* | i | u
O=C1/C(=C\c2ccc3c(c2)OCO3)CCC/C1=C/c1ccc2c(c1)OCO2 | -1% | -15% | 13% | i | i | i
O=C(N/N=C1\CCCc2ccccc21)c1ccccc1Cl | -1% | 2% | 37% | i | i | i
COCCNC(=S)N/N=C(\C)c1ccc(O)cc1 | -12% | -2% | -6% | i | i | i
COCc1c(C(=O)N2CCN(Cc3ccc(C#N)cc3)CC2)oc2ccccc12 | -1% | -15% | -29% | 13µM* | i | u
O=Nc1ccc(NO)c2ccccc12 | 16µM* | u | x | u | i | u
COc1cc(/C=C/c2nc3ccccc3c(=O)[nH]2)ccc1OC(F)F | -3% | 6% | 11% | i | i | i
